HT1080-NT tox: kills 2HG-producing HT-1080-NT fibrosarcoma cells; AID 686970; HT-1080-NT fibrosarcoma viability, CellTiter-Glo ATP luminescence, 48 h; Potency, µM (titrated, usually from 46.1 µM), without a hit: top-dose activity, negative = less viability, usual class: cytotoxic; 360,000 tested, 1.6% active;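 further: NT is the 2HG producing partner of a matched IDH1 knockdown line; potency means the concentration at half of the fitted maximal effect; 0% = DMSO-treated cells and -100% = media-only wells without cells; nearly all actives have a fitted effect of over 55% in size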
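HT-1080-NT fibrosarcoma cells (2HG-overproducing), 750 cells/well in RPMI with 5% FBS, dosed after 2 h and incubated 48 h at 37C. CellTiter-Glo luminescence normalized to DMSO and no-cell wells; concentration-response curves fitted and classed.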
Giardia kill: kills Giardia lamblia; AID 540267; Giardia lamblia trophozoite viability; 340,000 tested, 0.15% active; activity change, % at 7.66 µM, hits read low; in the data active means activity change below about -80%; inconclusive means between about -30% and that limit;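 further: parasites exposed to compound for two days anaerobically before the ATP read; on the % scale 0 is the no-effect control and ±100 the full control effect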
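Luminescent ATP signal served as the viability read-out, measured 15-30 min after adding ATP detection reagent to trophozoites that had been incubated with compounds for 48 hrs at 37 deg C anaerobically at 100 cells/well.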
HepG2 viability: kills HepG2 cells in TGF-b inhibitor counter-screen; Potency, µM (doses to about 46.1 µM), for the others: at the top dose activity change, negative = cytotoxicity, actives largely listed as cytotoxic; 410,000 tested, 0.76% active; HepG2 CAGA-GFP viability, ATP luminescence, 18 h; further: potency means the concentration at half of the fitted maximal effect
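HepG2 CAGA-GFP cells (1000/well, DMEM with 1% FBS) received compound, then TGF-beta at 500 pg/mL final, and were incubated 18 hours at 37 degrees C. Viability was read by CellTiter-Glo luminescence. Media-only wells were set as complete cell-killing and DMSO as no toxicity.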
IL1B secr inh: inflammasome signaling inhibition, IL-1 beta readout | THP-1 LPS/ATP IL-1B secretion, AlphaLISA, 16 h; hits give low values | activity change, % at 57.5 µM | 360,000 tested, 4.7% active; in the data active means activity change below about -50%; inconclusive means mostly about -30% to -49%; further: on the % scale 0 is the no-effect control and ±100 the full control effect
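Secreted IL-1B measured by AlphaLISA bead assay after 16 h compound exposure of THP-1 cells; compounds (final up to 57.5 uM) added 1 h before LPS (250 ng/mL) and ATP (1.25 mM) stimulation; lower signal means less secretion.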
HT1080 IDH1KD tx: kills HT-1080 cells with IDH1 knockdown. HT-1080 IDH1 knockdown viability, ATP luminescence, 48 h. AID 686971. 360,000 tested, 2% active. Potency, µM (titrated, usually from 46.1 µM), inactives show at the top dose activity, negative = toxicity, actives largely listed as cytotoxic;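 further: potency means the concentration at half of the fitted maximal effect; 0% = DMSO wells and -100% = cell-free medium wells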
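HT-1080-IDH1KD cells (IDH1 knocked down), 750/well in RPMI with 5% FBS, treated with compound 48 h at 37 degrees C. Viability by CellTiter-Glo luminescence, normalised to DMSO and no-cell wells; concentration-response curves classed.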
TGFb inhibitor: blocks TGF-b signaling; HepG2 CAGA-GFP TGF-b/SMAD3 reporter, GFP fluorescence, 18 h; TGF-beta stimulated, 500 pg/mL final; Potency, µM (top dose mostly 46.1 µM), for inactives: at the highest dose activity, negative = inhibition, most hits filed as inhibitors; 410,000 tested, 1.2% active; AID 588855; further: potency means the concentration at half of the fitted maximal effect; on the % scale 0 is the no-effect control and ±100 the full control effect; nearly all actives have a fitted effect of over 65% in size
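Inhibition was scored as loss of TGF-beta-induced (500 pg/mL final, 18 hours, 37 degrees C) GFP in HEPG2 cells carrying a CAGA-GFP reporter, in DMEM with 1% FBS. Well GFP was summed per cell; Activity was normalised to unstimulated and stimulated DMSO wells, then concentration-response fitting.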
* hit, by the source's call; u = inconclusive; x = no result shown; [ ] = remark or other dose. Sampled rows, rich in hits. Any-hit rate of the full collection: about 6.5%. Unless noted, the call rests on the fitted dose curve; in most records, active means well fitted curve in the direction sought with a large enough effect; inconclusive means small, poorly fitted or top-dose-only effect, or another doubt; inactive means no such curve, though single readings can be large; an effect the other way counts as inactive or inconclusive.

SMILES	HT1080-NT tox	Giardia kill	HepG2 viability	IL1B secr inh	HT1080 IDH1KD tx	TGFb inhibitor
CCOC(=O)c1c(CSc2cccs2)n(C)c2cc(Br)c(O)c(CN(C)C)c12	-18%	45	-25%	-54*	u	u
O=C(Nc1ccc(N2CCCC2)cc1)c1cc(Br)ccc1Cl	u	-16	-13%	-24	u	-12%
COC(=O)c1c(N2C(=O)Nc3ccccc3N2O)sc(C)c1C	-3%	-1	-1%	46	-1%	2%
COC(=O)/C=C/c1ccccc1S(=O)(=O)NC(C)C	x	x	14%	x	x	1%
CN1C(=O)C(O)(CC(=O)/C=C\c2ccc3c(c2)OCO3)c2ccccc21 (stereo not given)	u	0	-15%	-101*	u	u
O=C(c1ccco1)N1CCCN(Cc2cn[nH]c2-c2ccc(-c3ccccc3)cc2)CC1	-18%	11	-23%	-82*	-16%	-18%
CCN(CC(=O)Nc1c(F)cccc1F)C(=O)CCCN1C(=O)c2cccc3cccc(c23)C1=O	1%	x	1%	-51*	0%	-4%
CC(C)(CO)NCc1cc(Br)ccc1OCc1ccccc1	-24%	-3	-11%	-66*	u	2%
Cc1cc2nc(CCN(Cc3cccnc3)C(=S)Nc3ccccc3)[nH]c2cc1C	0%	22	-15%	-50*	-24%	u
NC(=O)c1ccc(NC(=O)c2ccc(COc3ccccc3Br)cc2)cc1	13%	1	-4%	-9	23%	0%
CCOc1ccccc1NC(=O)c1nc(SC(C)C)ncc1Cl	x	x	-11%	x	x	-11%
Cc1[nH]c2ccccc2c1CCN(Cc1cccnc1)C(=S)Nc1cccc(F)c1	-26%	u	-2%	-70*	-13%	-18%
O=C(Nc1cc(Br)c(O)c(Br)c1)c1cccc(NC(=O)c2ccco2)c1	-1%	8	-23%	2	1%	-3%
Oc1ccc(C[C@H]2CN([C@@H](Cc3ccccc3)CN3CCC[C@@H]3CN3C(=S)NC[C@@H]3Cc3ccccc3)C(=S)N2CC2CCCCC2)cc1	23µM*	x	-33%	u	u	13µM*
CCc1cc(C(=O)c2ccc(OC)cc2)c(NC(=O)CCC(=O)O)s1	-2%	-20	5%	6	2%	-2%
CC(C)CNS(=O)(=O)c1ccc(CCC(=O)NC2CCCC2)cc1	0%	-12	1%	0	-1%	1%
COc1cccc(N2CCN(Cc3nc4ccccc4c(=O)[nH]3)CC2)c1	-1%	-4	-1%	9	2%	37%
O=C(CC1(O)C(=O)Nc2cc(Cl)cc(Cl)c21)c1ccccc1O (stereo not given)	u	-15	-87%	-80*	u	u
COC(=O)/C=C/c1ccccc1S(=O)(=O)N(Cc1ccccc1)Cc1ccco1	4.6µM*	17	-7%	49	4.6µM*	u
CCCCCCCCN1C(=O)[C@H](CC(=O)N2CCN(C(=O)OCC)CC2)C[C@@]2(C(=O)OC)CC(C)(C)CC=C12	u	x	x	-28	u	x
COC(=O)[C@H](CC(C)C)NC(=O)Nc1ccccc1F	5%	35	7%	13	6%	15%
Cc1ccc2nc(N3CC(=O)Nc4ccccc43)nc(-c3ccccc3)c2c1	18µM*	-27	-6%	30	16µM*	0%
C[C@H]1CN([C@@H](C)CO)S(=O)(=O)c2ccc(Br)cc2O[C@@H]1CN(C)Cc1cccc(F)c1	u	x	13µM*	-26	-23%	18µM*
COc1c(S(=O)(=O)N2CCCC2)ccc(Cl)c1Cl	-8%	3	18%	10	-10%	-15%
CC1=CC(=O)C(Sc2ccc(C)cc2)=CC1=O	21µM*	x	-94%	-78*	u	u
SMILES	HT1080-NT tox	Giardia kill	HepG2 viability	IL1B secr inh	HT1080 IDH1KD tx	TGFb inhibitor
Cc1ccc(C)c(OCC(O)CN2CCC(Cc3ccccc3)CC2)c1 (stereo not given)	u	-15	-86%	-60*	-15%	u
COc1ccc(Cc2c(-c3cccc(Cl)c3)nc3ccc(Br)cn23)c(C)c1	-1%	x	-34%	80	-14%	u
O=C(NCCCN1CCN(c2ccccc2F)CC1)c1cc2c(Cl)nc3ccccc3c2s1	x	x	-4%	x	x	0%
COc1ccc(N/C=C/C(=O)c2cc(OC)c(OC)c(OC)c2)cc1	1.2µM*	17	-6%	62	1.3µM*	u
CC(=NNC(=O)c1cc(C)nc2ccccc12)c1ccc(N2CCOCC2)cc1	u	-1	-1%	43	u	0%
CN(C)CCc1cc2c(c3c1ccc1ccccc13)OCO2	u	-7	-103%	-96*	u	u
O=C(NC1CCCC1)C(c1ccc(F)cc1)N(Cc1ccc(F)cc1)C(=O)CCl (stereo not given)	8%	-10	-36%	-104*	9%	-29%
CC(C)=C1SC(N2CCN(c3ccc(C)cc3)CC2)=NC1=O	21%	7	2%	-6	15%	0%
COc1ccc(-c2cc(NC=O)c3ncc(-c4ccc(C(C)=O)cc4)n3c2)cn1	u	x	-31%	-13	u	-18%
Cc1ccc(Cc2c(-c3ccc(Cl)cc3)nc3c(C)cc(Br)cn23)cc1	u	x	-30%	81	16µM*	u
CC(=O)c1cccc(NC(=O)NNC(=O)c2ccc(Cl)cc2Cl)c1	9%	-2	-30%	17	9%	-14%
C=CCN(CC=C)CCOc1ccccc1F	23%	u	1%	2	26%	-18%
O=C(Cc1ccccc1)Nc1ccc2[nH]ncc2c1	-15%	u	7%	-58*	-22%	0%
CCCCN(CC)C(=O)CSc1nc2n[nH]c(C)c2c(=N)n1-c1cccc(OC)c1	x	x	-30%	x	x	4.5µM*
CCOCCC(=O)Nc1ccc2c(c1)c(=O)n(C)n2CC=C(C)C	u	x	-51%	-13	u	-18%
S=C(NCCSCc1c(Cl)cccc1Cl)Nc1ccccc1	-6%	-12	-78%	-29	-3%	u
COc1ccc(NC(=O)CN2C(=O)c3ccccc3S2(=O)=O)cc1OC	19%	6	-12%	-83*	-1%	-14%
CCOC(=O)c1c(NC(=O)CCl)sc(CN(C)C)c1-c1ccccc1	u	24	-46%	-98*	u	u
O=C(c1ccco1)N1CCN(CCCCOc2cccc3ccccc23)CC1	-7%	8	7.9µM*	0	-10%	u
